# Reference: the supplement of paper PMC10849652
# The full data set covers some 7,900 targets. This sample favours those with a hit. About 0.6% of all pairs of compound and target were hits. Unmarked numbers belong to inactive results.
# How the values were obtained:
# Test in all cases: log2 fold change, soluble protein after heating vs DMSO (PISA); higher = thermal stabilisation; K562 cells, 10 uM, 30 min; active = over 0.2 and 3.5 SD of the protein, either way, in both replicates (recomputed)
# [1] = compound: CN1CCN(CCOc2cc(OC3CCOCC3)c3c(Nc4c(Cl)ccc5c4OCO5)ncnc3c2)CC1 [saracatinib]
# Procedure, shortened: (§1)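 For each measurement, 10 μM compound was applied for 30 min to K562 cells at 2×10^6 cells/mL. Aliquots were heated for 3 min across 48°C-58°C, pooled, and extracted in PBS with 0.5% NP-40 at 4°C; the supernatant after 21,000xg for 90 min was soluble protein. This was quantified by TMTpro 16plex LC-MS/MS with channel sums equalised, and thermal stability was reported relative to control samples from duplicates, on a log2 fold-change scale.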
# [2] = compound: CN1CCN(c2nc(C3=C(c4c[nH]c5ccccc45)C(=O)NC3=O)c3ccccc3n2)CC1 [sotrastaurin]
# Procedure, shortened: as §1
# [3] = compound: CN1CC[C@H](c2c(O)cc(O)c3c(=O)cc(-c4ccccc4Cl)oc23)[C@H](O)C1 [alvocidib]
# Procedure, shortened: as §1
# [4] = compound: CN1CCc2c(c3ccccc3n2Cc2ccc(C(=O)NO)cc2)C1 [Tubastatin A]
# Procedure, shortened: as §1
# [5] = compound: CNC(=O)C1=CC=CC=C1NC2=NC(=NC=C2Cl)NC3=C(C=C(C=C3)N4CCOCC4)OC
# Procedure, shortened: as §1
# [6] = compound: CNC(=O)c1ccc(Nc2ncc(C(F)(F)F)c(NCc3nccnc3N(C)S(C)(=O)=O)n2)cc1 [defactinib]
# Procedure, shortened: as §1
# [7] = compound: CNCc1ccc(-c2[nH]c3cc(F)cc4c3c2CCNC4=O)cc1 [rucaparib]
# Procedure, shortened: as §1
# [8] = compound: CNc1nc(-c2ccc3c(N)n[nH]c3c2)cc(N2C[C@@H](C(=O)NC3CCCCC3)CC[C@H]2C)n1
# Procedure, shortened: as §1
# [9] = compound: COC(=O)N[C@@H](C)CNc1nccc(-c2cn(C(C)C)nc2-c2cc(Cl)cc(NS(C)(=O)=O)c2F)n1 [encorafenib]
# Procedure, shortened: as §1
# [10] = compound: COC(=O)[C@H](CCSC)NC(=O)C1=C(C=C(C=C1)NC[C@H](CS)N)C2=CC=CC=C2
# Procedure, shortened: as §1
# Sequence of UniProt P05091 (P05091 whole entry, looked up): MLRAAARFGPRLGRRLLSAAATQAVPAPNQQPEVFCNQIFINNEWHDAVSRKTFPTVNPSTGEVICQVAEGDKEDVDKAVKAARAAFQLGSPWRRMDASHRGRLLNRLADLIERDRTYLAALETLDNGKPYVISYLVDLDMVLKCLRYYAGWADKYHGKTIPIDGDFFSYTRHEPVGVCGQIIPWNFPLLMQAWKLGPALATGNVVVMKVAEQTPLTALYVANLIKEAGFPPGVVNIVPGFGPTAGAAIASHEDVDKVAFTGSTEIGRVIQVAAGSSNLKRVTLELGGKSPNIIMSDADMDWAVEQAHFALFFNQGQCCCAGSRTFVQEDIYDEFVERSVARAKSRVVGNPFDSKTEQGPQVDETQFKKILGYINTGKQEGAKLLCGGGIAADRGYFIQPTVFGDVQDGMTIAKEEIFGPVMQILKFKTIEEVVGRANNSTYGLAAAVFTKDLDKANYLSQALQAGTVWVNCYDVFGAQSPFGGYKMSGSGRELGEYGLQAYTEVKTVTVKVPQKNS
# Sequence of UniProt P35670 (P35670 whole entry, looked up): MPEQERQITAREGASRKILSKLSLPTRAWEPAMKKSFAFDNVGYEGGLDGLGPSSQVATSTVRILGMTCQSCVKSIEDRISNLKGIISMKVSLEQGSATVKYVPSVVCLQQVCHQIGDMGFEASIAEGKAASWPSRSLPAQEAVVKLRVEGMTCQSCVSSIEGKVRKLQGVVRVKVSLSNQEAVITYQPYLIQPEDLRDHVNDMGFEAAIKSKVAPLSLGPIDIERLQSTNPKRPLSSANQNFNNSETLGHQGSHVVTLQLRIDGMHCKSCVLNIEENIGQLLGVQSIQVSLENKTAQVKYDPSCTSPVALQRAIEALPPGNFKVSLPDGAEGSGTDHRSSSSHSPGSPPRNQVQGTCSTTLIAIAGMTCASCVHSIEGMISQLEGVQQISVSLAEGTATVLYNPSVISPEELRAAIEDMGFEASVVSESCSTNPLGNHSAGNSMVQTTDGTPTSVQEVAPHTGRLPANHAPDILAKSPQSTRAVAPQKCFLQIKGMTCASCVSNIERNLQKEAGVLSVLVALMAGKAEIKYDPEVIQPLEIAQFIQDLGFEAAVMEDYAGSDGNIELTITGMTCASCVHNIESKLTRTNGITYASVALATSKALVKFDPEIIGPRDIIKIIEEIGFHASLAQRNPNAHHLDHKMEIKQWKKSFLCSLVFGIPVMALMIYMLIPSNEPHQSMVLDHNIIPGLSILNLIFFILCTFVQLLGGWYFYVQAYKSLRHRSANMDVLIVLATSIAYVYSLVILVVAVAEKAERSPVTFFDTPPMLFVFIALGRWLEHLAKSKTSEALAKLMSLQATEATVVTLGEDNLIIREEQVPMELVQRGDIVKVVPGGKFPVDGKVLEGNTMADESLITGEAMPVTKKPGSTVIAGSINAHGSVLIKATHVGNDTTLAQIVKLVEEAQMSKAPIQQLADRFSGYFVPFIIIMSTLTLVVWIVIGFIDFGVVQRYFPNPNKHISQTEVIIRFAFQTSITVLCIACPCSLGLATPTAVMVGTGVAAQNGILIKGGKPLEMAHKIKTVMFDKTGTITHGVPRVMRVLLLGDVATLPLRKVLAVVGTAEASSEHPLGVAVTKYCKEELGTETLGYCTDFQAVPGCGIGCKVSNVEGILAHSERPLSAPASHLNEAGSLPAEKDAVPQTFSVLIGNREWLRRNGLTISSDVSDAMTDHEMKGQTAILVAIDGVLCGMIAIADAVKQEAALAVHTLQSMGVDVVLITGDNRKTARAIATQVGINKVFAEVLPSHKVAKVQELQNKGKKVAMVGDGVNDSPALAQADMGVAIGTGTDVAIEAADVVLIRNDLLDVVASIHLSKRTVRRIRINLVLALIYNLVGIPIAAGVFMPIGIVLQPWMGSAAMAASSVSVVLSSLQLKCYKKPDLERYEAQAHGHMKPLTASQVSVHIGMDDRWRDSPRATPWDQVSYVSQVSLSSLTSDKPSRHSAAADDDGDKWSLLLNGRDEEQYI
# Sequence of UniProt Q8IUR7 (Q8IUR7 whole entry, looked up): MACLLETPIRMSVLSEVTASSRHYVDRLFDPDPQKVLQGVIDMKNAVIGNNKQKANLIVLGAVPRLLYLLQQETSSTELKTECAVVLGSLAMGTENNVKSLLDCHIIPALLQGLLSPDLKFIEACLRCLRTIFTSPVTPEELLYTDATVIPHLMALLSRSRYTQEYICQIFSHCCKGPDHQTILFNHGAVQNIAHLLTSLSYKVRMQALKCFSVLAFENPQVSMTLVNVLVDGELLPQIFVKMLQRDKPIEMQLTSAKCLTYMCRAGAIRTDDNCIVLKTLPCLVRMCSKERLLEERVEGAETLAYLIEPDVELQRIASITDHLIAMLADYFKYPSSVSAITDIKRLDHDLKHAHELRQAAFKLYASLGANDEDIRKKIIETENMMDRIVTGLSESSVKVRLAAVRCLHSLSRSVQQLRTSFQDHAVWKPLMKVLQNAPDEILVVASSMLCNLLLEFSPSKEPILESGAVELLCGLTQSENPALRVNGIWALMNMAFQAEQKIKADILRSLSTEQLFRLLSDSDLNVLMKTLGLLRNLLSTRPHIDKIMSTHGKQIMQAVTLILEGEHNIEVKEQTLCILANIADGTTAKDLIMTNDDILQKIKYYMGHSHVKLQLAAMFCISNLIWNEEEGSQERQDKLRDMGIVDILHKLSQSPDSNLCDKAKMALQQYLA
# Sequence of UniProt P30043 (P30043 whole entry, looked up): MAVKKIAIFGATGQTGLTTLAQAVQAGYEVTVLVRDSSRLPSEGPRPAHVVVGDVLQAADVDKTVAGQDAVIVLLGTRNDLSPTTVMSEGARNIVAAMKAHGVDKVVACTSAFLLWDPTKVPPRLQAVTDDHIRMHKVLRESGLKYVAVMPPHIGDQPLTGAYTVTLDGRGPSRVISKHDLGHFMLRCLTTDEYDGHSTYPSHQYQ
# Sequence of UniProt P31751 (P31751 whole entry, looked up): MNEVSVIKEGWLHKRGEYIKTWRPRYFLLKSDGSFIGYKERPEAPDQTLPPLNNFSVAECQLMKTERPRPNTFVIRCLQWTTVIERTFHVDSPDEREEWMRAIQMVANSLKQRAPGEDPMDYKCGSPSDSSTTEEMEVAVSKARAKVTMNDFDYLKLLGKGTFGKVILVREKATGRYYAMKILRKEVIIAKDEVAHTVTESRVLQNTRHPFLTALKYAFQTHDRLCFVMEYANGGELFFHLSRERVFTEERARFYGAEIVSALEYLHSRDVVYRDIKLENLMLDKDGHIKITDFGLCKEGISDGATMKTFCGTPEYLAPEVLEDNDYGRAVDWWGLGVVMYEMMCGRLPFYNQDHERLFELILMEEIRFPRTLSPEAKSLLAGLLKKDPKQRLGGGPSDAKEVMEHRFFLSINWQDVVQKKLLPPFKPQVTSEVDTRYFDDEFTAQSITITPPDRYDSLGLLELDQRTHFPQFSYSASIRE
# Sequence of UniProt P54707 (P54707 whole entry, looked up): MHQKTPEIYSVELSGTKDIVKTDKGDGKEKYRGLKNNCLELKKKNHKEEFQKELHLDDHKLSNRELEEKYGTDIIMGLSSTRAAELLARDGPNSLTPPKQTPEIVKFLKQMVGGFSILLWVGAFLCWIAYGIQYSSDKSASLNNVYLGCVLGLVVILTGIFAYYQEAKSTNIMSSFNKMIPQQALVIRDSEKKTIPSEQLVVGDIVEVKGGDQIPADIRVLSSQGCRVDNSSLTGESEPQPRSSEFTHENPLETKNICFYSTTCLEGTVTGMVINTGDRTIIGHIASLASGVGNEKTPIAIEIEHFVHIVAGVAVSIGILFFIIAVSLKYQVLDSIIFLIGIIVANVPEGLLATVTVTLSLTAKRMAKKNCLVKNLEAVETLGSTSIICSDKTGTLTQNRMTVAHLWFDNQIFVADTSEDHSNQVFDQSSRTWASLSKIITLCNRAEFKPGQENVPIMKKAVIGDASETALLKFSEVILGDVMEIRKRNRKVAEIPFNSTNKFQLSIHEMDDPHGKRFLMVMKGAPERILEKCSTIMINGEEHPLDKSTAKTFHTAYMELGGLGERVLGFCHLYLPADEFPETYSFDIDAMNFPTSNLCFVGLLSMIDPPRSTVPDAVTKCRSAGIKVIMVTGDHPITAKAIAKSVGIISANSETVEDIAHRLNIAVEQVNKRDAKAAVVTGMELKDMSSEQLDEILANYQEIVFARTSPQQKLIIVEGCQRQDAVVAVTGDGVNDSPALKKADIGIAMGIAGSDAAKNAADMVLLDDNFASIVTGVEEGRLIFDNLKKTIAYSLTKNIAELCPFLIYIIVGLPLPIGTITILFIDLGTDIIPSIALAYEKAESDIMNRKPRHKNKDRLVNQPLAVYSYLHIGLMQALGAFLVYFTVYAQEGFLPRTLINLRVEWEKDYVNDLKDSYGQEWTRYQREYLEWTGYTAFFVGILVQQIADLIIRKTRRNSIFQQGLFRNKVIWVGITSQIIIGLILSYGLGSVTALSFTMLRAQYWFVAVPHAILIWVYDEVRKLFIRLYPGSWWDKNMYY
# Sequence of UniProt P24666 (P24666 whole entry, looked up): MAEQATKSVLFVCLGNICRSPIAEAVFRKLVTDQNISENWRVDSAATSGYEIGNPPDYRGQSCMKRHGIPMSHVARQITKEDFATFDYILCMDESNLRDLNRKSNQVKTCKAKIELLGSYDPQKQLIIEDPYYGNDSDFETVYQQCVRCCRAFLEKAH
# Sequence of UniProt P49189 (P49189 whole entry, looked up): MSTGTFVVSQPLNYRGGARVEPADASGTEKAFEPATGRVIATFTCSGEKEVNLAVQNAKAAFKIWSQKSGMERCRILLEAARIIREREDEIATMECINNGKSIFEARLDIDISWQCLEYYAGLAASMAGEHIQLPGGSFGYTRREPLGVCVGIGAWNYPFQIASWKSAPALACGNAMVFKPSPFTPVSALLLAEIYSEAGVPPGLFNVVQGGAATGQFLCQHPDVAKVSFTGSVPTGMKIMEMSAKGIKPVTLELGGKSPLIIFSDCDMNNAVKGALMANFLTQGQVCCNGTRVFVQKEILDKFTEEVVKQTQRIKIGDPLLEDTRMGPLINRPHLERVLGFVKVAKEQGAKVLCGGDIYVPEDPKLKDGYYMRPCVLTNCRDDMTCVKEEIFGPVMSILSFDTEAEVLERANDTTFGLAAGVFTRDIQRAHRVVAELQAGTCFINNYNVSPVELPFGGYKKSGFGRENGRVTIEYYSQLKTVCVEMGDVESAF
Target,log2 fold change [1],log2 fold change [2],log2 fold change [3],log2 fold change [4],log2 fold change [5],log2 fold change [6],log2 fold change [7],log2 fold change [8],log2 fold change [9],log2 fold change [10]
ATP13A3 (UniProt Q9H7F0),-0.029,0.048,-0.159,0.002,-0.005,-0.014,0.091,0.013,0.037,0.037
ATP7B (UniProt P35670),0.069,0.005,-0.085,0.01,-0.019,-0.011,-0.044,0.005,0.052,-0.021
ANK2 (UniProt Q01484),0.24,0.05,-0.013,-0.122,0.05,-0.057,-0.019,-0.095,-0.106,-0.041
ALDH9A1 isoform 3 (UniProt P49189),-0.019,0.01,-0.007,-0.024,0.05,-0.024,-0.054,-0.009,-0.016,-0.005
ARL2BP (UniProt Q9Y2Y0),0.093,-0.047,-0.021,0.082,0.002,-0.153,0.055,0.147,-0.12,-0.055
AAMP (UniProt Q13685),-0.002,0.006,-0.017,-0.049,0.022,-0.102,0.054,-0.014,-0.016,-0.009
ADD3 (UniProt Q9UEY8),0.032,-0.087,-0.068,-0.02,-0.005,-0.018,-0.013,-0.039,-0.003,0.045
ARGLU1 (UniProt Q9NWB6),0.016,0.091,0.014,0.003,-0.365,-0.04,-0.026,-0.028,-0.006,0.077
ATP11A (UniProt P98196),0.082,0.094,0.059,0.007,-0.002,-0.093,0.192,0.044,0.008,0.017
ATP6V1F isoform 2 (UniProt Q16864),-0.198,0.092,-0.174,0.11,0.031,0.007,-0.037,-0.129,-0.039,0.238
ATP12A isoform 2 (UniProt P54707),0.011,0.031,-0.026,-0.019,0.002,-0.072,-0.027,0.023,-0.015,-0.005
ABCB6 (UniProt Q9NP58),0.073,0.01,-0.064,-0.017,-0.013,-0.031,-0.034,0.003,0.055,-0.017
ARFGAP2 (UniProt Q8N6H7),0.037,-0.051,-0.083,0.03,0.025,-0.023,0.017,0.017,0.05,-0.02
ALDH9A1 (UniProt P49189),0.005,0.032,-0.088,-0.019,0.016,-0.008,-0.014,-0.041,0.023,-0.058
ACP1 (UniProt P24666),-0.031,-0.054,-0.111,0.141,-0.1,-0.044,0.12,0.123,0.035,-0.111
ARMC8 (UniProt Q8IUR7),-0.05,-0.07,-0.049,0.009,0.016,-0.005,0.017,0.228,0.026,-0.031
ALDH2 (UniProt P05091),0.007,-0.099,-0.04,-0.032,0.078,-0.055,-0.099,0.026,0.013,-0.03
ACSL5 isoform 3 (UniProt Q9ULC5),0.058,0.078,-0.082,-0.057,0.071,-0.063,0.005,-0.132,-0.072,0
ATP5IF1 (UniProt Q9UII2),-0.111,0.111,0.013,-0.039,-0.014,0.046,-0.011,0.011,-0.063,-0.244 (active)
APLP2 (UniProt Q06481),0.072,0.094,0.011,0.014,0.009,-0.055,-0.082,-0.051,0.02,0.051
AP2S1 (UniProt P53680),0.012,0.009,-0.009,0.009,0.077,0.038,0.019,-0.012,0.077,0.025
BMP2K (UniProt Q9NSY1),0.071,0.023,0.088,0.015,0.183,0.179,0.064,-0.029,-0.069,-0.012
AKT2 (UniProt P31751),-0.012,-0.068,-0.005,0.01,0.042,-0.009,-0.058,-0.102,0.015,0.013
ADH5 (UniProt P11766),0.04,0.03,0.011,-0.025,-0.025,-0.014,-0.066,-0.025,-0.006,0.002
AIFM2 (UniProt Q9BRQ8),0.017,0.08,-0.02,-0.026,-0.016,-0.029,0.011,0.003,-0.017,-0.01
AGPAT1 (UniProt Q99943),-0.009,0.045,0.002,-0.004,0.074,-0.079,-0.109,-0.011,0.039,0.003
AGPAT3 isoform 3 (UniProt Q9NRZ7),0.01,-0.084,-0.061,0.019,0.012,-0.037,-0.036,-0.045,-0.001,0.008
ACBD6 (UniProt Q9BR61),-0.129,-0.115,-0.076,0.196,0.067,-0.112,-0.061,0.006,0.098,-0.047
BLVRB (UniProt P30043),0.101,-0.047,-0.083,-0.002,0.058,-0.045,0.043,0.061,-0.007,-0.003
